PNC inhibitor: blocks assembly of the perinucleolar compartment | PC3M PTB-GFP, PNC prevalence imaging, 16 h; hits give low values | activity change (PNC), negative = inhibition, % at 10 µM | 3.1% of 140,000 active;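 active = readout at or below -70, meaning at least 70% loss of cells showing the perinucleolar compartment, a nuclear body marking cancer cells; inconclusive = readout between -30 and a set limit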
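Compounds are pinned in duplicate onto adhered PC3M cells stably expressing GFP-tagged PTB and incubated 16 h at 37 C. Cells are then fixed, nuclei stained with Hoechst, and PNC-positive cells counted.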
HPGD inh: inhibitors of human 15-hydroxyprostaglandin dehydrogenase (HPGD). 4.3% of 150,000 active. purified HPGD, NADH fluorescence kinetic, PGE2 substrate. Potency, µM, usual class: inhibitors
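20 nM HPGD preincubated 15 min at room temperature with compound in 50 mM Tris-HCl pH 8, 0.01% Tween 20. Started with 1 mM NAD+ and 30 uM prostaglandin E2; NADH fluorescence (360/450 nm) read 5 times over 30-s intervals, last minus first.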
IMPase Li cell: IMPase inhibition in cells with lithium potentiation; CHO-M1 cells, IP1 TR-FRET (IP-One), carbachol + lithium; Potency, µM (titrated, usually from 59.4 µM), actives largely listed as inhibitors; 0.35% of 210,000 active; AID 1457; active = well fitted inhibition curve with a large enough effect; inconclusive = small, poorly fitted or top-dose-only effect; inactive = no such curve, though single readings can be large or run the other way;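 note: IP1 builds up when IMPase is blocked and the TR-FRET signal falls; nearly all actives have a fitted effect of over 50% in size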
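Lithium-sensitised IP1 accumulation assay; M1-expressing CHO cells treated 30 min at 37C with compound. Competitive antibody detection by time-resolved FRET followed a 10 min room-temperature lysis step.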
ALDH1A1 block: inhibitors of human aldehyde dehydrogenase 1A1; P00352; Purified ALDH1A1, NADH fluorescence, propionaldehyde substrate; Potency, µM (series often up to 75.3 µM), actives largely listed as inhibitors; 7.3% of 220,000 active; AID 1030
Target sequence (P00352 whole entry, looked up): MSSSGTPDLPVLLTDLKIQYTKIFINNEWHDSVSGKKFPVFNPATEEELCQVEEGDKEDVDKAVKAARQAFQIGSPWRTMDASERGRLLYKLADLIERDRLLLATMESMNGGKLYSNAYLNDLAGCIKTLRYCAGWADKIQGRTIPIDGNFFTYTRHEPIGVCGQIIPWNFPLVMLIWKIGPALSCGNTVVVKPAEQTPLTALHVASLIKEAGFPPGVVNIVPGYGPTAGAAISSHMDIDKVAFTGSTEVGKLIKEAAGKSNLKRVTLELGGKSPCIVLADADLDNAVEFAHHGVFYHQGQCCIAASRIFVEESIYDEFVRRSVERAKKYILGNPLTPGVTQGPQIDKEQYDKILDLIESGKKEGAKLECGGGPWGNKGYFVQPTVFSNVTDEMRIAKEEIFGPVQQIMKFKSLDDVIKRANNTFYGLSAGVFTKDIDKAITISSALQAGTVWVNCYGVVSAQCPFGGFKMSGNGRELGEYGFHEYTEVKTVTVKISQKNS
IMPase cell inh: membrane-permeable compound that blocks inositol monophosphatase; CHO-M1 cells, IP1 accumulation, HTRF TR-FRET ratio; inhibition (IP1 accumulation), % at 46.1 µM; 120,000 tested, under 10 active; AID 901; active = well fitted curve in the direction sought with a large enough effect in the signal ratio, not every such curve was filed as active; inconclusive = small, poorly fitted or top-dose-only effect, or a change in a side signal; inactive = no such curve, though single readings can be large or run the other way; the % refers to the signal ratio;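 note: cells stimulated with carbachol in lithium chloride buffer; higher means more IMPase inhibition seen as more IP1 and lower FRET ratio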
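Elevated IP1 in lysates lowers TR-FRET signal (665/620 ratio and 620 channel reported). Cells were CHO-M1, given carbachol (50 uM as added) plus 50mM LiCl, pH 7.4, 30 min, 37C; compounds titrated up to 46 uM; AC50 by Hill equation.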
A number is an active result; i = inactive; ? = inconclusive; nt = no result shown. Hits are enriched below; roughly 11% of the tested compounds scored in any of these assays. Unless noted, calls come from the whole dose curve; as a rule, active = well fitted inhibition curve with a large enough effect (not every such curve was filed as active); inconclusive = small, poorly fitted or top-dose-only effect, or another doubt; inactive = no such curve, though single readings can be large or run the other way.

SMILES	PNC inhibitor	HPGD inh	IMPase Li cell	ALDH1A1 block	IMPase cell inh
O=C(Cc1cccs1)NCc1ccccc1F	i	25µM	i	i	i
CC1(C)Cc2nc3sc4c(=O)n(CC(=O)NCc5ccco5)cnc4c3cc2CO1	i	?	i	22µM	i
O=C(CCNc1cc(Cl)cc(Cl)c1)c1cccs1	i	i	i	1.58µM	i
O=C(c1csc2c1CCCCC2)N1CCN(c2ncccn2)CC1	i	i	i	20µM	i
COc1ccc(S(=O)(=O)N2CCCCCC2)cc1	i	i	i	i	i
O=C(CSc1ccc(F)cc1)Nc1ccc(Br)cc1	nt	nt	i	20µM	nt
COc1ccc(C)cc1NC(=O)C(OC(=O)C1CC1)c1ccccc1 (configuration not stated)	nt	nt	i	4µM	nt
Cc1cc(C)cc(C(=O)NCC(=O)OC(C)C(=O)N(C)c2ccccc2)c1 (configuration not stated)	nt	nt	i	i	nt
O=C(Nc1cccc(C(=O)O)c1)/C(=C\c1ccc2c(c1)OCO2)NC(=O)c1ccc(Br)o1	nt	nt	i	i	nt
O=C(CNC(=O)/C=C/c1ccccc1)N=Nc1c(O)n(Cc2ccccc2)c2ccccc12	i	i	i	3.5µM	i
COc1ccc(NCC(=O)N/N=C(\C)c2cc3ccccc3o2)cc1	nt	nt	i	25.1µM	nt
COc1ccccc1-c1ccc(/C=C2/C=C(C)OC2=O)o1	-113.4	?	i	?	nt
CCCc1ccc(OCC(=O)Nc2sc3c(c2C(=O)OCC)CCC(C(C)(C)C)C3)cc1 (configuration not stated)	nt	nt	nt	nt	i
O=[N+]([O-])c1ccc(N/N=C2/CCCCC2c2ccccn2)cc1 (configuration not stated)	i	i	i	0.045µM	i
Cc1nc(N)nc2ccccc12	nt	?	i	?	nt
CCN(CC)S(=O)(=O)c1cc(-c2nnc(Nc3ccc(OC)c(C(N)=O)c3)c3ccccc23)ccc1C	nt	nt	nt	nt	i
C=C1c2cccc(O)c2C(O)=C2C(=O)[C@]3(O)C(O)=C(C(N)=O)C(=O)C(N(C)C)C3C(O)C12 (some centres not stated)	nt	16µM	i	i	nt
COCCNC(=O)c1cccc(NS(=O)(=O)c2cccc3cccnc23)c1	i	i	i	?	nt
Nc1ncnc2c1ncn2[C@@H]1O[C@@H](COP(=O)(O)OP(=O)(O)OP(=O)(O)OP(=O)(O)OC[C@@H]2O[C@@H](n3cnc4c(N)ncnc43)[C@@H](O)[C@H]2O)[C@H](O)[C@@H]1O	nt	nt	nt	nt	i
COc1ccccc1/C=c1\sc2nc(-c3ccccc3OC)nn2c1=O	i	i	i	i	i
CCOC(=O)Nc1nnc(-c2ccc(OC)c(OC)c2)s1	i	?	i	?	i
O=C(Cc1coc2ccc3ccccc3c12)Nc1nnc(C2CC2)s1	-100.4	nt	nt	i	?
O=C(c1cn(-c2ccccc2)nc1-c1cccc([N+](=O)[O-])c1)N1CCCCC1	nt	nt	i	?	nt
Cc1nn(CCC(=O)NNC(=S)NCC(C)C)c(C)c1Br	-112	i	i	i	i
O=C(O)c1ccncc1.O=C(O)c1ccncc1.[Cl][Pt]([Cl])([Cl])[Cl]	nt	4µM	i	2.2µM	nt
SMILES	PNC inhibitor	HPGD inh	IMPase Li cell	ALDH1A1 block	IMPase cell inh
NS(=O)(=O)c1ccc(NC(=O)CN2CCCCC2)cc1	-83.2	i	i	i	i
COC(=O)c1c(NC(=O)Cc2cccs2)sc2c1CCC(C)C2 (configuration not stated)	?	13µM	i	14µM	i
Cc1nn(C2CCCCC2)c(N)c1-c1ccccc1	i	11µM	i	i	i
CCOC(=O)CN1C(=O)C(O)=C(C(C)=O)C1c1ccc([N+](=O)[O-])cc1 (configuration not stated)	-111	i	i	i	i
Cc1cccc(NC(=S)N(CCN(C)C)Cc2cc3cc(C)ccc3[nH]c2=O)c1	nt	nt	i	?	nt
COc1ccc(C(=O)NCc2ccccc2OC)cc1	i	i	i	i	i
Cc1ccc(-n2[nH]c(=O)c3cccnc32)cc1	i	16µM	i	i	i
CC(=O)Nc1ccc(NC(=O)c2ccc(COc3ccc(Cl)cc3Cl)o2)cc1	nt	nt	nt	nt	i
CC1CCCN(C(=O)c2ccc3c(=O)n(Cc4ccc5c(c4)OCO5)c(=S)[nH]c3c2)C1 (configuration not stated)	i	5µM	i	10µM	i
NCCC[C@H](N)CC(=O)N[C@H]1CNC(=O)[C@@H]([C@@H]2C[C@H](O)N=C(N)N2)NC(=O)/C(=C/NC(N)=O)NC(=O)[C@@H](CO)NC(=O)[C@@H](CO)NC1=O	nt	i	i	i	i
CCOc1cc(NC(=S)Nc2cccc(OC)c2)c(OCC)cc1NC(=O)c1ccc(C)cc1	i	i	i	?	i
CCCCNC(=O)c1onc(CCl)c1C(=O)OC	?	i	i	14µM	i
CC(=O)NC1=NN(C(C)=O)C(c2cccs2)S1 (configuration not stated)	-100	i	i	i	i
CC(C)C[C@@H](CC(=O)N[C@H](CC(=O)N[C@@H]1CCNC[C@H]1C(=O)N[C@H](CC(=O)N[C@@H](CCC(=O)O)CC(=O)O)Cc1ccccc1)C(C)C)NC(=O)[C@@H]1CCCC[C@H]1N	nt	i	i	i	nt
CCOC(=O)c1cccc(NC(=O)c2cccs2)c1	i	i	i	i	i
COC(=O)C1(Cc2ccccc2)C=C2C(=C(c3ccccc3)C(=O)C2C)CN1 (configuration not stated)	nt	10µM	i	25µM	nt
CCCn1c(C)nc2c(NCC(C)(C)CN(C)C)nc(C)nc21	nt	i	i	i	nt
COCCn1c(SCc2c(F)cccc2Cl)nc2c1c(=O)[nH]c(=O)n2C	?	i	i	25µM	i
COc1cccc(Nc2ncc3nc(-c4cn(C)c5ccccc45)c(=O)n(CCC#N)c3n2)c1	nt	nt	i	?	nt
CCOC(=O)N1CCN(S(=O)(=O)c2cc([N+](=O)[O-])ccc2C)CC1	nt	nt	i	i	nt
NC(=O)c1ccccc1N/C=C/C(=O)c1ccc(Cl)cc1Cl	i	13µM	i	?	i
CCN(CC)S(=O)(=O)c1ccc(OC)c(NC(=O)c2cc(=O)[nH]c3ccccc23)c1	nt	nt	i	?	nt
Cc1ccc(-c2nc3cnccn3c2Nc2ccc3c(c2)OCO3)o1	?	i	i	14µM	i
O=C(CSc1nnc(SCC(=O)NCc2ccc3c(c2)OCO3)s1)NCc1ccc2c(c1)OCO2	?	i	i	i	i
N#Cc1cccc(NC(=O)N2CC[C@@]3(CCCN(C(=O)c4cc(C(F)(F)F)cc(C(F)(F)F)c4)C3)C2)c1	nt	i	i	i	nt
SMILES	PNC inhibitor	HPGD inh	IMPase Li cell	ALDH1A1 block	IMPase cell inh
O=C(CNC(=O)c1ccco1)OC(C(=O)c1ccccc1)c1ccccc1 (configuration not stated)	i	i	i	i	i
COc1ccc(S(=O)(=O)N2CCC(C(=O)NCC3CCCO3)CC2)cc1C (configuration not stated)	?	i	i	i	i
COc1cccc(C2=CC(c3ccc(OC)c(OC)c3)NC(=S)N2)c1 (configuration not stated)	nt	nt	nt	14µM	nt
COc1ccccc1N1CCN(c2nc3ccccn3c(=O)c2C=O)CC1	i	i	i	i	i
O=C1CC(SC(=NCc2ccc3c(c2)OCO3)Nc2ccccc2)C(=O)N1 (configuration not stated)	-114.9	i	i	?	i
CC(C)(C)OC(=O)N/N=C/c1ccc(N2CCOCC2)s1	?	i	i	i	nt
NCCC[C@@H](CC(=O)N[C@@H]1CCCC[C@H]1C(=O)N[C@H](CC(=O)N[C@@H](CCC(=O)O)CC(=O)O)Cc1c[nH]c2ccccc12)NC(=O)C[C@H](Cc1ccccc1)NC(=O)[C@@H]1CCCC[C@H]1N	nt	i	i	i	nt

High-throughput results (PubChem)
